Screening data from PubChem.
An excerpt weighted towards active compounds, which were near 0.47% of everything screened.
AID inh – blocks human AID cytidine deaminase activity. AID deamination FRET fluorescence, UDG-coupled, 4 h. AID 1347428. 91,000 compounds, 0.32% hits. Potency, µM (titrated, usually from 115 µM), usual class: inhibitors. Q9GZX7; also: nearly all actives have a fitted effect of over 25% in size
Target sequence (Q9GZX7 whole entry, looked up): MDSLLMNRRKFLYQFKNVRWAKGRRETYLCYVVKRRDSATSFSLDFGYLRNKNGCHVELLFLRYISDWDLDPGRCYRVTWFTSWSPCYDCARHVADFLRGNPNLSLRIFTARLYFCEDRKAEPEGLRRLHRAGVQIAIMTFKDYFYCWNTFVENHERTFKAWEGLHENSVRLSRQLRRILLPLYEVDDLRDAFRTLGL
UDG counterscr – counter-screen for AID inhibitors: uracil-DNA glycosylase inhibition; FRET deamination/UDG coupled assay, UDG read, 4 h; Potency, µM (top dose mostly 115 µM), actives largely listed as inhibitors; 91,000 compounds, 0.14% hits; also: nearly all actives have a fitted effect of over 65% in size
Hits are given with their value; – = inactive; ? = inconclusive. Calls follow the shape of the dose curve; as a rule, active = well fitted curve in the direction sought with a large enough effect; inconclusive = small, poorly fitted or top-dose-only effect, or another doubt; inactive = no such curve, though single readings can be large; an effect the other way counts as inactive or inconclusive.

SMILES | AID inh | UDG counterscr
COc1ccc(-c2cc(C(=O)NCC(O)CO)c3ccccc3n2)cc1 (stereo not given) | – | –
COc1cc(C(c2c(C)[nH][nH]c2=O)c2c(C)[nH][nH]c2=O)ccc1OC(=O)c1ccccc1OC | ? | –
COc1ccc(-c2noc(N3CCC(C(=O)N4CCN(c5ccccc5OC)CC4)CC3)n2)cc1 | – | ?
COc1ccc(N(C(=O)c2cccc(C)c2)S(=O)(=O)c2ccc(Cl)cc2)cc1 | – | ?
C=Cn1cccc1-c1ccc(OC)cc1 | – | –
CC(C)Nc1nc(-c2ccc(NC(=O)C(C)(C)C)cc2)cs1 | – | –
COCCN1CCCN(C(=O)c2cc(-c3ccc(F)cc3)n[nH]2)CC1 | – | –
Cc1ccc(C)c(N2CCN(C(=O)c3cn(CC(C)C)c(=O)c4c3c3ccccc3n4C)CC2)c1 | 28µM | ?
Cc1nc2nc(N(Cc3ccccc3)C(=O)c3ccco3)[nH]n2c(=O)c1Cc1ccccc1Cl | ? | –
COc1ccc(-n2c(=O)c3c4c(sc3n(Cc3ccccc3C)c2=O)CCCC4)c(OC)c1 | ? | –
O=c1[nH]c(SCc2ccc([N+](=O)[O-])cc2)nc2c1CCCC2 | – | ?
N[C@@H](CCC(=O)N[C@H](CSN=O)C(=O)NCC(=O)O)C(=O)O | – | –
O=C(CCS(=O)(=O)c1nc(-c2cccs2)cc(C(F)(F)F)n1)Nc1ccc(OC(F)(F)F)cc1 | 10µM | –
CCNC(=O)NC(=O)C(C)Sc1nnc(-c2ccccc2)n1CC (stereo not given) | – | –
CC(C)Oc1ccc(CNC(=O)Nc2ccc3c(c2)N(C)C(=O)c2ccccc2S3)cc1 | ? | –
O=CN1CCN(C(C(=O)O)c2cn(Cc3ccccc3)c3ccc(C(=O)O)cc23)CC1 (stereo not given) | – | –
Cc1ccc(C)c(-c2csc(Nc3ccc(S(=O)(=O)Nc4nc(C)cc(C)n4)cc3)n2)c1 | ? | 89µM
Fc1cccc(-c2nc(COc3ccc(Br)cc3F)co2)c1 | – | –
CC(=O)N1CCc2c(sc3c2c(=O)n(-c2ccccc2Cl)c(=O)n3Cc2cccc(C)c2)C1 | 35.5µM | ?
CN(C)CCNC(=S)NCc1cccs1 | – | –
CC1CCCCN1C(=O)CSc1nc(-c2cccs2)nc2ccccc12 (stereo not given) | ? | –
Cc1cccc(N2CCN(c3ncnc4onc(-c5ccc(F)cc5)c34)CC2C)c1 (stereo not given) | ? | 79µM
CCOc1ccccc1OCCCn1c(-c2ccc(Cl)cc2)nc2ccccc2c1=O | – | –
COc1ccccc1CNc1nc2ccccc2nc1NS(=O)(=O)c1ccc(Cl)cc1 | – | –
Cc1ccc(NC(=O)c2cc(S(=O)(=O)N3CCCc4ccccc43)ccc2F)cc1F | – | ?
SMILES | AID inh | UDG counterscr
CCC(C(=O)Nc1cc(OC)ccc1OC)n1nc(-c2ccccc2)c2c(c1=O)CCCC2 (stereo not given) | 28.2µM | –
COc1ccc(OC)c(CNC(=O)c2nn(C)c3c2CS(=O)(=O)c2ccccc2-3)c1 | 40µM | –
CC(=O)N1N=C(c2ccc(C)cc2)CC1c1cn(-c2ccccc2)nc1-c1cccs1 (stereo not given) | – | –
CC(=O)N1N=C(c2c(-c3ccccc3)c3cc(Cl)ccc3n(C)c2=O)CC1c1cccs1 (stereo not given) | 45µM | –
COc1ccc(C(=O)/C=C/c2ccccc2F)c(OC(=O)c2ccccc2Br)c1 | – | –
Clc1ccccc1-c1nc(N2CCCCC2)c2ccccc2n1 | – | –
O=C(O)c1cccc(NC(=O)c2cccc(S(=O)(=O)Nc3cccc(C(=O)O)c3)c2)c1 | – | –
C=Cc1ccc(CSc2nc(-c3ccccc3C)nc3c2Cc2c(CO)cnc(C)c2O3)cc1 | 45µM | –
O=C(CSc1nc2cc(Cl)ccc2s1)NC1CCCCCCC1 | – | –
COc1cccc(C(=O)NN2CC(O)=C(c3nc(-c4ccc(Br)cc4)cs3)C2=N)c1 | – | –
CCCCOc1ccc(C(=O)NCCc2csc(-c3cccc(F)c3)n2)cc1 | – | –
CC(=O)[C@]1(O)Cc2c(O)c3c(c(O)c2[C@@H](O[C@H]2C[C@H](N)[C@H](O)[C@H](C)O2)C1)C(=O)c1ccccc1C3=O | 11µM | –
Cc1cccc(Cn2c(=O)n3nc(-c4ccccc4)nc3c3ccccc32)c1 | 79.4µM | –
O=C(Nc1cccc(C(=O)Nc2ccc(S(=O)(=O)O)c3cc(S(=O)(=O)O)cc(S(=O)(=O)O)c23)c1)Nc1cccc(C(=O)Nc2ccc(S(=O)(=O)O)c3cc(S(=O)(=O)O)cc(S(=O)(=O)O)c23)c1 | 50.1µM | –
COc1ccccc1NC(=O)Cn1nc(-c2ccc(C)cc2)c2c(c1=O)CCCC2 | ? | –
COc1ccc(Nc2ncc3c(n2)CCN(Cc2cc(Br)cs2)C3)c(OC)c1 | ? | 89µM
CCOC(=O)c1c(C)oc2nc(C)nc(N3CCN(c4cccc(C(F)(F)F)c4)CC3)c12 | 14µM | –
Cc1cccc(N2CCN(c3ncnc4onc(C)c34)CC2C)c1 (stereo not given) | – | –
O=C(N/N=C/c1ccc(OCc2ccccc2)cc1)c1ccc(CSCc2ccccc2)cc1 | – | –
CCn1cc(S(=O)(=O)c2ccc(OC)cc2)c(=O)c2cc(F)c(N3CCC(C)CC3)cc21 | 18µM | –
Cc1cccc(C)c1-n1nnnc1SC(C(=O)N1CCCC1)c1ccccc1 (stereo not given) | – | –
CC1=C/C(=N\NC(=S)Nc2ccccc2F)CC1 | – | –
Cc1nc2cc(NC(C)C(=O)Nc3ccccc3C(F)(F)F)ccc2o1 (stereo not given) | – | –
COc1ccc(OC)c(/C=C(\C#N)c2nc3ccccc3c(=O)[nH]2)c1 | 79.4µM | –
Cc1ccc(C)c(N2CCN(CCCNC(=O)c3ccc4nc(N5CCC(C)CC5)sc4c3)CC2)c1 | 31.6µM | ?
SMILES | AID inh | UDG counterscr
CC(C)(C)c1ccc(CSc2nc3c(c(=O)[nH]2)CCCC3)cc1 | – | 79.4µM
COc1ccccc1CN1CCC(CNC(=O)c2cnn(-c3ccc(C)c(C)c3)c2C2CCN(C(=O)OC(C)(C)C)CC2)CC1 | ? | –
Fc1ccc(CSc2nnc(-c3cccnc3)o2)cc1Br | – | –
CC(Sc1ccc(Cl)cc1)C(=O)NC1CC2CCC1C2 (stereo not given) | – | –
C/C(=N/NC(N)=S)C1=CC(C)(C)CCC1 | – | –
N#Cc1nc(-c2ccccc2Cl)oc1NC1CC1 | – | –
C=Cc1ccc(Cn2c(=O)n(-c3ccccc3C)c(=O)c3c4c(sc32)CN(C(C)=O)CC4)cc1 | ? | –
COc1ccc(S(=O)(=O)N2CCn3cccc3C2c2ccccc2)cc1 (stereo not given) | – | ?
O=C1c2c(O)ccc(O)c2C(=O)c2c(NCCNCCO)ccc(NCCNCCO)c21 | 10µM | 40µM
CCCCOc1ccc(C(=O)N(Cc2ccc(C(C)C)cc2)C2CCS(=O)(=O)C2)cc1 (stereo not given) | 25µM | –
CCN(CC)C(=O)c1cc(C(=O)Nc2ccc(F)c(Cl)c2)n(C)n1 | – | –
COc1ccc(C)cc1CNCc1ccco1 | – | –
O=C(CSc1nc(Cl)nc2nc[nH]c12)Nc1cccc(Cl)c1 | – | –
Cc1cccc(OCC(=O)Nc2cc(-c3nn(C)c(=O)c4ccccc34)ccc2N2CCOCC2)c1 | ? | 89µM
COc1cc(C2CC(=O)Nc3nc(N4CCCCC4)sc32)cc(OC)c1OC (stereo not given) | 35µM | –
O=C(Nc1cccc2cccnc12)C(c1ccccc1)c1ccccc1 | – | 89µM
Cc1nc2nc(SCC(=O)NCCc3ccc(Cl)cc3)nn2c(C)c1Cc1ccccc1Cl | 35.5µM | –
